Assay outcomes as filed in PubChem.
Giardia killer – Small Molecules that selectively kill Giardia lamblia: qHTS; Giardia lamblia trophozoite viability; activity change, % at 7.66 µM, hits read low; hit rate 0.15% among 340,000; AID 540267, 2011; in the data active = activity change below about -80%; inconclusive = between about -30% and that limit;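 also: parasites exposed to compound for two days anaerobically before the ATP read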
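Compounds were tested on trophozoites seeded at 100 cells/well and held 48 hrs at 37 deg C anaerobically. An ATP-based luminescent kit measured the remaining live cells.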
TrxR1 inh – qHTS Assay for Inhibitors of Mammalian Selenoprotein Thioredoxin Reductase 1 (TrxR1): qHTS | Thioredoxin reductase 1, cytoplasmic (Rattus norvegicus), O89049 | recombinant rTrxR1, NADPH fluorescence consumption, selenite substrate | Potency, µM (highest dose often 114 µM), usual class: inhibitors | hit rate 1% among 390,000 | AID 588453, 2011; also: nearly all actives have a fitted effect of over 65% in size
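Rat TrxR1 (90 nM in the dispensed reagent) was pre-reduced with 400 uM NADPH for 5 min at room temperature, then incubated with compound for 15 min. After 400 uM selenite was added, NADPH fluorescence (Ex 340/Em 450 nm) was followed for 8 min.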
GALK inh – qHTS Assay for Inhibitors of Human Galactokinase (GALK); Purified GALK, Kinase-Glo residual ATP luminescence; Potency, µM (titrated, usually from 57.5 µM), actives largely listed as inhibitors; hit rate 0.007% among 270,000; AID 1868, 2009
Target sequence (P51570 whole entry, looked up): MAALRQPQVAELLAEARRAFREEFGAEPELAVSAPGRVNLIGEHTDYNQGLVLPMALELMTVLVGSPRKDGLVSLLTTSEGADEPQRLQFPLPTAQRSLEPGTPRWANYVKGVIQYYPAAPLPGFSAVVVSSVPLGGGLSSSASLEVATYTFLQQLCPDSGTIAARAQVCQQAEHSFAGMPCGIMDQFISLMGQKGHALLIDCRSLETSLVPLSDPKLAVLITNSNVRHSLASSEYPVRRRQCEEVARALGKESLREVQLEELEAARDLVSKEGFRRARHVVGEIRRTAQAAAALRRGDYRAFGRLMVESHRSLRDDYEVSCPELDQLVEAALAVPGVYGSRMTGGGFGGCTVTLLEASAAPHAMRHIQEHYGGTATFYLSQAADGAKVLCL
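Compounds were pin-transferred into ATP buffer (35 uM final), then GALK plus galactose (5 nM, 100 uM final) was added. After 1 h at room temperature, Kinase-Glo Plus was added and luminescence read after 10 min.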
TrxR1 substrate – qHTS Assay for Substrates of Mammalian Selenoprotein Thioredoxin Reductase 1 (TrxR1): qHTS; Thioredoxin reductase 1, cytoplasmic (Rattus norvegicus), O89049; purified TrxR1 substrate turnover, NADPH consumption readout; Potency, µM (top dose mostly 114 µM); hit rate 0.01% among 390,000; AID 588456, 2011; also: nearly all actives have a fitted effect of over 50% in size
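Rat TrxR1, dispensed at 90 nM, was prereduced with 400 uM NADPH (final) for 5 min at ~22 deg C, then incubated with compound 15 min before 400 uM selenite. A first-read NADPH fluorescence drop versus no-compound background flagged substrates.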
PI4K2A inh – qHTS for small molecular inhibitors of PI4K2A | Phosphatidylinositol 4-kinase type 2-alpha (Homo sapiens), Q9BTU6 | purified PI4K2A, ADP-Glo luminescence, 1 h; hits give low values | activity change, negative = inhibition, % at 76.9 µM | hit rate 0.13% among 420,000; in the data active = activity change below about -50%; inconclusive = mostly about -30% to -49%
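In this quantitative HTS, ADP production by PI4K2A was quantified luminescently after 1 h at ambient temperature; 100 microM adenosine served as plate-quality control.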
FBPA coupling cs – qHTS Assay for Inhibitors of Fructose-1,6-bisphosphate Aldolase from Giardia Lamblia: Coupling assay counterscreen | coupling enzyme system counterscreen, AmpLite Red fluorescence | activity change, negative = inhibition, % at 58.2 µM, hits read low | hit rate 0.67% among 290,000; in the data active = activity change below about -30%
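Compounds tested against the coupling enzymes alone at 57.5 uM final; readout was AmpLite Red fluorescence (525/598 nm) after 20 min at RT.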
A number is an active result; [ ] = remark or other dose. Rows were chosen to be rich in hits. Some 1.5% of all compounds tested hit in one or more screens of this group. Unless noted, calls follow the shape of the dose curve; as a rule, active = well fitted curve in the direction sought with a large enough effect; inconclusive = small, poorly fitted or top-dose-only effect, or another doubt; inactive = no such curve, though single readings can be large; an effect the other way counts as inactive or inconclusive.

`COC(=O)C1=C(C)NC(=O)/C1=C\c1cccs1` gave Giardia killer inactive, TrxR1 inh inactive, GALK inh inactive, TrxR1 substrate inactive, PI4K2A inh inactive and FBPA coupling cs inactive.
Screening Cn1cnc([N+](=O)[O-])c1NC(C)(C)C returned Giardia killer inactive, TrxR1 inh inactive, GALK inh inactive, TrxR1 substrate inactive, PI4K2A inh inactive and FBPA coupling cs inactive.
For O=C(O)c1cncc(Br)c1 the results were Giardia killer inactive, TrxR1 inh inactive, GALK inh inactive, TrxR1 substrate inactive, PI4K2A inh inactive and FBPA coupling cs inactive.
Cc1cc(O)c(C(c2ccccc2)N2CCN(C)CC2)c(=O)n1Cc1ccco1 (centres undefined) was read as TrxR1 inh 8.91µM, TrxR1 substrate inactive and PI4K2A inh inactive.
`CCSc1ncc(Cl)c(C(=O)Nc2ccccc2)n1` gave Giardia killer inactive, TrxR1 inh inactive, GALK inh inactive, TrxR1 substrate inactive, PI4K2A inh inactive and FBPA coupling cs inactive.
COC(=O)CN1C(=O)S/C(=C/c2ccc(N3CCCCC3)o2)C1=O was read as Giardia killer inactive, TrxR1 inh 3.5µM, GALK inh inactive, TrxR1 substrate inactive, PI4K2A inh inactive and FBPA coupling cs -43.
Screening CN(CCO)c1nc(N)c2c(N)nc3c(c2c1C#N)CC(=O)N3C1CCCC1 returned GALK inh inactive and FBPA coupling cs -38.
COc1cc(/C=C/C(=O)c2ccc([N+](=O)[O-])o2)ccc1O was read as Giardia killer inactive, TrxR1 inh 7.9µM, TrxR1 substrate inactive and PI4K2A inh inactive.
Screening CCOc1ccccc1-c1nnc2n1N=C(c1cccc(OC)c1)CS2 returned FBPA coupling cs inactive.
`CCOC(=O)c1c(-c2ccc(C)o2)csc1NC(=O)CSc1nncs1` gave Giardia killer inactive, TrxR1 inh 2.24µM, GALK inh inactive, TrxR1 substrate inactive, PI4K2A inh inactive and FBPA coupling cs inactive.
`Cc1ccccc1CN1C(=O)c2ccccc2Sc2ccc(C(=O)N3CCOCC3)cc21` gave TrxR1 inh inactive, TrxR1 substrate inactive and PI4K2A inh inactive.
For COC(=O)c1c(C)oc(C)c1S(=O)(=O)N(C)C1CCCCC1 the results were Giardia killer inactive, TrxR1 inh 16µM, GALK inh inactive, TrxR1 substrate inactive, PI4K2A inh inactive and FBPA coupling cs inactive.
CCOC(=O)CCCCC(=O)c1[nH]c(=O)[nH]c1CSc1nc2ccccc2[nH]1 was read as Giardia killer inactive, TrxR1 inh 3.2µM, GALK inh inactive, TrxR1 substrate inactive, PI4K2A inh inactive and FBPA coupling cs inactive.
O=Cc1sc(=O)n(Cc2cccc(C(=O)O)c2)c1Cl was read as Giardia killer inactive, TrxR1 inh 3.2µM, GALK inh inactive, TrxR1 substrate inactive, PI4K2A inh inactive and FBPA coupling cs inactive.
For Cn1ncc(S(=O)(=O)Cc2ccccc2)c(Cl)c1=O the results were Giardia killer inactive, TrxR1 inh 1.1µM, GALK inh inactive, TrxR1 substrate inactive, PI4K2A inh inactive and FBPA coupling cs inactive.
Screening Cc1cc(I)ccc1Nc1c(C(=O)NOCC2CC2)cc(F)c(F)c1F returned FBPA coupling cs inactive.
For CCc1ccc(-c2nc(CS(=O)CC(=O)NC3CCCCCC3)c(C)o2)cc1 (centres undefined) the results were Giardia killer inactive, TrxR1 inh 20µM, GALK inh inactive, TrxR1 substrate inactive and PI4K2A inh inactive.
O=C1NC(=S)S/C1=C\c1ccc(SCc2ccccc2)o1 was read as Giardia killer inactive, TrxR1 inh 25µM, GALK inh inactive, TrxR1 substrate inactive, PI4K2A inh inactive and FBPA coupling cs inactive.
For COc1ccc(C#Cc2c(-c3ccccc3)n(-c3ccccc3)c3ccc(CO)cc23)cc1 the results were Giardia killer inactive, TrxR1 inh 35.5µM, TrxR1 substrate inactive and PI4K2A inh inactive.
Screening CCOC(=O)c1cc(-c2ccc(/C=C3/C(=O)NC(=O)C(C#N)=C3C)o2)ccc1Cl returned Giardia killer inactive, TrxR1 inh 10µM, GALK inh inactive, TrxR1 substrate inactive, PI4K2A inh inactive and FBPA coupling cs inactive.
Cc1ccnc(NC(c2ccsc2)c2ccc3ccc(C)nc3c2O)c1 (centres undefined) was read as Giardia killer inactive, TrxR1 inh 3.55µM, GALK inh inactive, TrxR1 substrate inactive, PI4K2A inh inactive and FBPA coupling cs inactive.
For CCn1c(CCC(N)=O)nnc1SCC(=O)c1cc(C)n(C2CC2)c1C the results were Giardia killer inactive, TrxR1 inh inactive, TrxR1 substrate inactive and PI4K2A inh -53.
CC1(C)CC(=O)c2cc(C(=O)Nc3ccccc3)c(=O)[nH]c2C1 was read as TrxR1 inh inactive and TrxR1 substrate inactive.
Screening COc1cc(/C=C/C(=O)c2c(O)cc(C)oc2=O)ccc1O returned FBPA coupling cs inactive.
`Cc1cc2nc3c(nc2cc1C)C(O)=C3O` gave Giardia killer inactive, TrxR1 inh 2.5µM, GALK inh inactive, TrxR1 substrate inactive, PI4K2A inh inactive and FBPA coupling cs inactive.
`CCc1sc(C(C2C(=O)CC(C)(C)CC2=O)C2C(=O)CC(C)(C)CC2=O)cc1[N+](=O)[O-]` gave Giardia killer inactive, TrxR1 inh 1.8µM, GALK inh inactive, TrxR1 substrate inactive, PI4K2A inh inactive and FBPA coupling cs inactive.
For O=c1c2cc3cc(Cl)ccc3nc2ncn1Cc1ccc(Oc2ccccc2)cc1 the results were PI4K2A inh inactive.
Screening N#Cc1cn(CCCOc2ccccc2)c2ccccc12 returned Giardia killer inactive, TrxR1 inh inactive[2.29 µM], GALK inh inactive, TrxR1 substrate inactive, PI4K2A inh inactive and FBPA coupling cs inactive.
